In PubChem BioAssay AID1159580 (chemical genetic matrix, 2015):
Several values for one entry are separate records, joined by “and”; a condition that tells them apart may be missing. Identical values can stand only once. The whole screen tested about 5,500 compounds, of which about 2,000 (36%) were called active. Another 18% or so got no clear call; they are omitted. No stated cut-off is given here; in the data, active means normalized growth mostly below about 0.91 (no sharp cut-off); inconclusive means no clear call, values can overlap the other calls; inactive means mostly above about 0.92. This is one part of the list.

Experiment: chemical genetic growth profiling, strain panel (AID 1159580);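 further: tested at 20 µM; growth read once vehicle control cultures reached saturation at 30 °C; 1 = growth at the plate median or of vehicle wells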
Conditions: S. cerevisiae deletion strains, growth OD

Q: For `CN(C)CC/C=C1\c2ccccc2Sc2ccc(Cl)cc21`, which normalized growth (locus YAL013W, strain DEP1, stronger effect = lower value) is on record?
A: The normalized growth was 0.907 (active).

Q: What about the normalized growth (locus YAL021C, strain ccr4, stronger effect = lower value) of the same molecule?
A: The normalized growth was 0.696 (active).

Q: What about the normalized growth (locus YAL026C, strain drs2, stronger effect = lower value) of the same molecule?
A: Its normalized growth is 0.0729 (active).

Q: And the normalized growth (locus YAL030W, strain snc1, stronger effect = lower value)?
A: The normalized growth was 0.985 (inactive).

Q: And the normalized growth (locus YBL061C, strain skt5, stronger effect = lower value)?
A: The normalized growth was 0.863 (active).

Q: What about the normalized growth (locus YBR009C, strain hhf1, stronger effect = lower value) of the same molecule?
A: Its normalized growth is 0.859 (active).

Q: And the normalized growth (locus YBR021W, strain FUR4, stronger effect = lower value)?
A: Its normalized growth is 0.605 (active).

Q: And the normalized growth (locus YBR023C, strain chs3, stronger effect = lower value)?
A: Its normalized growth is 0.831 (active).

Q: And the normalized growth (locus YBR171W, strain sec66, stronger effect = lower value)?
A: Its normalized growth is 0.984 (inactive).

Q: What about the normalized growth (locus YBR229C, strain ROT2, stronger effect = lower value) of the same molecule?
A: Its normalized growth is 1.01 (inactive).

Q: And the normalized growth (locus YBR231C, strain swc5, stronger effect = lower value)?
A: Its normalized growth is 0.676 (active).

Q: What about the normalized growth (locus YBR279W, strain paf1, stronger effect = lower value) of the same molecule?
A: Its normalized growth is 0.904 (active).

Q: And the normalized growth (locus YCL011C, strain gbp2, stronger effect = lower value)?
A: Its normalized growth is 0.897 (active).

Q: What about the normalized growth (locus YCL016C, strain dcc1, stronger effect = lower value) of the same molecule?
A: The normalized growth was 0.894 (active).

Q: What about the normalized growth (locus YCL029C, strain bik1, stronger effect = lower value) of the same molecule?
A: Its normalized growth is 1.03 (inactive).

Q: What about the normalized growth (locus YCL061C, strain MRC1, stronger effect = lower value) of the same molecule?
A: The normalized growth was 0.987 (inactive).

Q: What about the normalized growth (locus YCL069W, strain vba3, stronger effect = lower value) of the same molecule?
A: The normalized growth was 0.962 (inactive).

Q: What about the normalized growth (locus YCR088W, strain abp1, stronger effect = lower value) of the same molecule?
A: Its normalized growth is 0.971 (inactive).

Q: What about the normalized growth (locus YDL005C, strain med2, stronger effect = lower value) of the same molecule?
A: The normalized growth was 1.01 (inactive).

Q: What about the normalized growth (locus YDL035C, strain GPR1, stronger effect = lower value) of the same molecule?
A: The normalized growth was 0.901 (inactive).

Q: What about the normalized growth (locus YDL040C, strain nat1, stronger effect = lower value) of the same molecule?
A: The normalized growth was 1 (inactive).

Q: And the normalized growth (locus YDL074C, strain BRE1, stronger effect = lower value)?
A: Its normalized growth is 0.775 (active).

Q: What about the normalized growth (locus YDL101C, strain DUN1, stronger effect = lower value) of the same molecule?
A: Its normalized growth is 0.99 (inactive).

Q: And the normalized growth (locus YDL134C, strain PPH21, stronger effect = lower value)?
A: The normalized growth was 0.882 (active).

Q: What about the normalized growth (locus YDL185W, strain tfp1, stronger effect = lower value) of the same molecule?
A: Its normalized growth is 1.02 (inactive).

Q: And the normalized growth (locus YDL192W, strain arf1, stronger effect = lower value)?
A: Its normalized growth is 1 (inactive).

Q: What about the normalized growth (locus YDR001C, strain nth1, stronger effect = lower value) of the same molecule?
A: The normalized growth was 0.996 (inactive).

Q: And the normalized growth (locus YDR069C, strain doa4, stronger effect = lower value)?
A: The normalized growth was 0.684 (active).

Q: What about the normalized growth (locus YDR101C, strain arx1, stronger effect = lower value) of the same molecule?
A: Its normalized growth is 0.977 (inactive).

Q: What about the normalized growth (locus YDR137W, strain rgp1, stronger effect = lower value) of the same molecule?
A: Its normalized growth is 1.33 [resistant] (active).

Q: And the normalized growth (locus YDR150W, strain NUM1, stronger effect = lower value)?
A: The normalized growth was 1.02 (inactive).

Q: And the normalized growth (locus YDR159W, strain sac3, stronger effect = lower value)?
A: Its normalized growth is 0.996 (inactive).

Q: And the normalized growth (locus YDR162C, strain NBP2, stronger effect = lower value)?
A: Its normalized growth is 0.895 (inactive).

Q: What about the normalized growth (locus YDR195W, strain ref2) of the same molecule?
A: The normalized growth was 1.49 [resistant] (active).

Q: What about the normalized growth (locus YDR297W, strain sur2, stronger effect = lower value) of the same molecule?
A: Its normalized growth is 0.975 (inactive).

Q: And the normalized growth (locus YDR318W, strain mcm21, stronger effect = lower value)?
A: The normalized growth was 0.982 (inactive).

Q: What about the normalized growth (locus YDR334W, strain swr1, stronger effect = lower value) of the same molecule?
A: The normalized growth was 0.974 (inactive).

Q: What about the normalized growth (locus YDR335W, strain msn5, stronger effect = lower value) of the same molecule?
A: The normalized growth was 0.96 (inactive).

Q: And the normalized growth (locus YDR388W, stronger effect = lower value)?
A: Its normalized growth is 0.819 (active).

Q: And the normalized growth (locus YDR392W, strain spt3, stronger effect = lower value)?
A: Its normalized growth is 0.995 (inactive).

Q: And the normalized growth (locus YDR502C, strain sam2, stronger effect = lower value)?
A: Its normalized growth is 0.951 (inactive).

Q: What about the normalized growth (locus YEL003W, strain gim4, stronger effect = lower value) of the same molecule?
A: Its normalized growth is 0.966 (inactive).

Q: And the normalized growth (locus YEL037C, strain rad23, stronger effect = lower value)?
A: The normalized growth was 0.983 (inactive).

Q: And the normalized growth (locus YEL061C, strain CIN8 (second series), stronger effect = lower value)?
A: Its normalized growth is 0.981 (inactive).

Q: What about the normalized growth (locus YEL061C, strain CIN8, stronger effect = lower value) of the same molecule?
A: The normalized growth was 1 (inactive).

Q: What about the normalized growth (locus YER015W, strain faa2, stronger effect = lower value) of the same molecule?
A: Its normalized growth is 0.668 (active).

Q: And the normalized growth (locus YER016W, strain bim1, stronger effect = lower value)?
A: The normalized growth was 0.953 (inactive).

Q: And the normalized growth (locus YER110C, stronger effect = lower value)?
A: Its normalized growth is 1.02 (inactive).

Q: And the normalized growth (locus YER111C, strain swi4, stronger effect = lower value)?
A: Its normalized growth is 0.99 (inactive).

Q: And the normalized growth (locus YER155C, strain BEM2 (second series), stronger effect = lower value)?
A: The normalized growth was 1.03 (inactive).

Q: And the normalized growth (locus YER155C, strain BEM2, stronger effect = lower value)?
A: The normalized growth was 1.03 (inactive).

Q: And the normalized growth (locus YER167W, strain BCK2, stronger effect = lower value)?
A: Its normalized growth is 1 (inactive).

Q: And the normalized growth (locus YFR010W, strain ubp6, stronger effect = lower value)?
A: Its normalized growth is 0.706 (active).

Q: What about the normalized growth (locus YGL078C, strain dbp3, stronger effect = lower value) of the same molecule?
A: Its normalized growth is 1.01 (inactive).

Q: And the normalized growth (locus YGL086W, strain mad1, stronger effect = lower value)?
A: Its normalized growth is 0.942 (inactive).

Q: And the normalized growth (locus YGL167C, strain pmr1, stronger effect = lower value)?
A: Its normalized growth is 0.997 (inactive).

Q: What about the normalized growth (locus YGL173C, strain kem1, stronger effect = lower value) of the same molecule?
A: Its normalized growth is 0.844 (active).

Q: And the normalized growth (locus YGL227W, strain vid30, stronger effect = lower value)?
A: The normalized growth was 0.979 (inactive).

Q: What about the normalized growth (locus YGL240W, strain doc1, stronger effect = lower value) of the same molecule?
A: The normalized growth was 0.95 (inactive).

Q: And the normalized growth (locus YGL248W, strain PDE1, stronger effect = lower value)?
A: Its normalized growth is 0.894 (inactive).

Q: And the normalized growth (locus YGL253W, strain hxk2, stronger effect = lower value)?
A: The normalized growth was 0.845 (active).

Q: And the normalized growth (locus YGR135W, strain pre9, stronger effect = lower value)?
A: The normalized growth was 0.827 (active).

Q: And the normalized growth (locus YGR229C, strain SMI1, stronger effect = lower value)?
A: The normalized growth was 0.635 (active).

Q: And the normalized growth (locus YGR252W, strain gcn5, stronger effect = lower value)?
A: Its normalized growth is 0.542 (active).

Q: And the normalized growth (locus YHR013C, strain ard1, stronger effect = lower value)?
A: Its normalized growth is 0.637 (active).

Q: What about the normalized growth (locus YHR027C, strain rpn1, stronger effect = lower value) of the same molecule?
A: The normalized growth was 0.679 (active).

Q: And the normalized growth (locus YHR030C, strain SLT2, stronger effect = lower value)?
A: Its normalized growth is 0.882 (active) and 0.899 (inactive).

Q: And the normalized growth (locus YHR079C, strain IRE1 (second series), stronger effect = lower value)?
A: The normalized growth was 1 (inactive).

Q: What about the normalized growth (locus YHR079C, strain IRE1, stronger effect = lower value) of the same molecule?
A: Its normalized growth is 0.93 (inactive).

Q: And the normalized growth (locus YHR094C, strain hxt1, stronger effect = lower value)?
A: Its normalized growth is 1.02 (inactive).

Q: And the normalized growth (locus YHR129C, strain ARP1, stronger effect = lower value)?
A: The normalized growth was 0.994 (inactive).

Q: And the normalized growth (locus YHR142W, strain chs7, stronger effect = lower value)?
A: Its normalized growth is 0.76 (active).

Q: And the normalized growth (locus YHR200W, strain rpn10, stronger effect = lower value)?
A: Its normalized growth is 1.02 (inactive).

Q: And the normalized growth (locus YIL066C, strain RNR3, stronger effect = lower value)?
A: Its normalized growth is 0.854 (active).

Q: And the normalized growth (locus YIL073C, strain SPO22, stronger effect = lower value)?
A: The normalized growth was 0.961 (inactive).

Q: And the normalized growth (locus YIL125W, strain kgd1, stronger effect = lower value)?
A: The normalized growth was 1.01 (inactive).

Q: And the normalized growth (locus YIR030C, strain dcg1, stronger effect = lower value)?
A: The normalized growth was 1.01 (inactive).

Q: And the normalized growth (locus YJL092W, strain hpr5, stronger effect = lower value)?
A: Its normalized growth is 0.972 (inactive).

Q: What about the normalized growth (locus YJL095W, strain BCK1 (second series), stronger effect = lower value) of the same molecule?
A: The normalized growth was 0.628 (active).

Q: What about the normalized growth (locus YJL095W, strain BCK1, stronger effect = lower value) of the same molecule?
A: Its normalized growth is 0.637 (active) and 0.914 (inactive).

Q: And the normalized growth (locus YJL115W, strain asf1, stronger effect = lower value)?
A: The normalized growth was 0.987 (inactive).

Q: And the normalized growth (locus YJL129C, strain trk1, stronger effect = lower value)?
A: The normalized growth was 0.91 (inactive).

Q: And the normalized growth (locus YJL134W, strain LCB3, stronger effect = lower value)?
A: Its normalized growth is 1.01 (inactive).

Q: And the normalized growth (locus YJL154C, strain vps35, stronger effect = lower value)?
A: Its normalized growth is 0.99 (inactive).

Q: And the normalized growth (locus YJL164C, strain tpk1, stronger effect = lower value)?
A: The normalized growth was 0.878 (active).

Q: And the normalized growth (locus YJL166W, strain qcr8, stronger effect = lower value)?
A: The normalized growth was 0.877 (active).

Q: What about the normalized growth (locus YJL168C, strain set2, stronger effect = lower value) of the same molecule?
A: The normalized growth was 1.02 (inactive).

Q: What about the normalized growth (locus YJL187C, strain SWE1 (second series), stronger effect = lower value) of the same molecule?
A: Its normalized growth is 0.872 (inactive).
